Sampled rows, rich in hits. Any-hit rate of the full collection: about 9%.
JMJD2A Tudor inh – blocks the human JMJD2A Tudor domain; O75164; AlphaScreen JMJD2A-Tudor / H3K4me3 peptide binding; Potency, µM (highest dose often 114 µM), inactives show at the highest dose activity change, negative = inhibition, hits mostly inhibitors; 390,000 tested, 4.4% active; AID 504339; also: % is scaled to controls: 0 for no effect and ±100 for the full control effect; nearly all actives have a fitted effect of over 50% in size
HP1b chromo inh – blocks HP1-beta chromodomain binding to methylated histone tails. AID 540317. AlphaScreen HP1-beta / biotin-H3K9me3 peptide binding. 390,000 tested, 0.56% active. Potency, µM (series often up to 114 µM), for the others: at the highest dose activity change, negative = inhibition, usual class: inhibitors. P83916; also: nearly all actives have a fitted effect of over 70% in size
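Compound inhibition of the preformed complex between 50 nM HP1-beta and 50 nM biotinylated H3K9me3 peptide was read by AlphaScreen. Buffer was PBS pH 7.4 with 0.01% Tween-20. Incubations ran 30 min at room temperature, with 10 ug/mL donor/acceptor beads.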
PLK1 PBD inh – blocks phosphopeptide binding to human PLK1 polo-box domain; P53350; Plk1 PBD binding of FITC phosphopeptide, fluorescence polarization; Potency, µM, without a hit: max response, negative = inhibition, usual class: inhibitors; 360,000 tested, 2.8% active; also: series mostly up to about 57 µM; % is scaled to controls: 0 for no effect and ±100 for the full control effect; nearly all actives have a fitted effect of over 65% in size
ALOX12 inh – blocks human arachidonate 12S-lipoxygenase; purified 12hLO, xylenol orange hydroperoxide absorbance; Potency, µM (highest dose often 108 µM), inactives show at the top dose activity change, negative = inhibition, actives largely listed as inhibitors; 580,000 tested, 1.1% active; AID 1671190; also: % is scaled to controls: 0 for no effect and ±100 for the full control effect
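Purified human 12hLO (150 nM final) in 25 mM Hepes, 0.01% Triton X-100, pH 7.0 was preincubated 15 min at room temperature with compound. Then 40 uM arachidonic acid was added, 30 min. Hydroperoxide was read by Fe-XO absorbance ratio 573/405 nm.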
G9a inh – G9a (human) methyltransferase inhibition; Q96KQ7; G9a H3K9 monomethylation, AlphaScreen, 2 h; Potency, µM (top dose mostly 102 µM), inactives show at the top dose activity, negative = inhibition, usual class: inhibitors; 350,000 tested, 8.8% active; also: % is scaled to controls: 0 for no effect and ±100 for the full control effect; nearly all actives have a fitted effect of over 75% in size
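Using a bead-based AlphaScreen, monomethylated H3K9 product from 2 h room-temperature reactions (G9a 20 nM, peptide 500 nM, SAM 20 uM) was detected with 0.5 ug/mL rabbit anti-H3K9me1 antibody.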
BAZ2B inh – BAZ2B (human) inhibition; AlphaScreen BAZ2B-H3K14Ac peptide displacement; 360,000 tested, 4.4% active; Q9UIF8; Potency, µM (titrated, usually from 114 µM), inactives show top-dose activity change, negative = inhibition, usual class: inhibitors; also: % is scaled to controls: 0 for no effect and ±100 for the full control effect; nearly all actives have a fitted effect of over 60% in size
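Complex of BAZ2B and biotin-H3K14Ac (50 nM apiece) forms over 30 min at RT, then faces library compounds up to 110 uM for another 30 min; AlphaScreen beads added, 20 min dark incubation, luminescence read.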
* = called active by the depositor; ? = inconclusive; . = not tested or not shown; ! = repeats disagree; [ ] = remark or other dose. Calls follow the shape of the dose curve; as a rule, active = well fitted curve in the direction sought with a large enough effect; inconclusive = small, poorly fitted or top-dose-only effect, or another doubt; inactive = no such curve, though single readings can be large; an effect the other way counts as inactive or inconclusive. Potency is read from the fitted curve at half-maximal effect.

SMILES	JMJD2A Tudor inh	HP1b chromo inh	PLK1 PBD inh	ALOX12 inh	G9a inh	BAZ2B inh
COc1ccc(CCn2c(-c3ccc(C(C)(C)C)cc3)n[nH]c2=S)cc1OC	18µM*	-31%	38µM*	?	?	-16%
COc1cc(NC(=O)Cc2cccs2)cc(OC)c1	-15%[11.4 µM]	?	3.4µM*	0%	11%[59 µM]	14%
Cc1c(NC(=S)NC(=O)c2ccccc2)c(=O)n(-c2ccccc2)n1C	10%	20%	6%	427%	.	.
Cc1ccc(-c2cc(N3CCCN(C(=O)c4cccc(N(C)C)c4)CC3)n[nH]2)cc1C	.	.	.	-25%	.	.
CCc1ccc(-n2nc3cc(C)c(NC(=O)c4ccccc4C)cc3n2)cc1	89µM*	8%	.	?	7.9µM*	?
CCNc1nc(NCC)nc(N/N=C/c2ccccc2)n1	-23%	32%	4%	?	-15%	?
CC1CC(C)CN(CCCNC(=O)CCNC(=O)Cn2cnc3ccccc3c2=O)C1 (stereo unspecified)	-11%	-9%	-2%	2%	15%	-6%
O=C(O)c1cc2nccc(-c3ccco3)n2n1	89µM*	17%	-24%	-1%	50µM*	?
CC1CCCN(C(=O)COC(=O)COc2ccc(Cl)cc2)C1 (stereo unspecified)	10%	30%	1%	-2%	.	.
CCSC1=N/C(=C\c2ccccc2OC)C(=O)S1	.	.	.	-28%	.	.
CCCC(=O)N1CCN(c2ccc(NC(=O)c3ccco3)cc2)CC1	-18%	26%	-7%	0%	?	1%
CC1=CC(C)(C)NC(=S)N1c1cccc(C)c1	-13%	13%[57 µM]	-1%	?	28%[12.7 µM]	0%
CCC1(C)Cc2c(C#N)c(N)sc(=S)c2CO1 (stereo unspecified)	?	?	-20%	?	?	?
CC(=O)Nc1ccc(/C=N/NC(=O)c2cc3ccccc3nc2C)cc1	-11%	15%	-3%	20%	0%[59 µM]	-5%
CCOC(=O)c1c(NC(=O)c2cccs2)sc(C(=O)N(C)C)c1C	-8%	-13%	24µM*	?	?	2%
COc1ccc(Nc2cc(C(=O)NCc3ccco3)c3ccccc3n2)cc1	.	.	.	.	-1%	-25%
CCOc1ccc(N(CC(=O)N/N=C/c2ccccn2)S(=O)(=O)c2ccc(Cl)cc2)cc1	-36%	37%	-2%	-11%	-2%	-2%
COc1ccc(/C=C2\COc3ccccc3C2=O)cc1OC	50µM*	-3%	27µM*	-30%	-10%[59 µM]	-3%
CCOC(=O)c1cc2occc2n1Cc1c(F)cccc1Cl	-10%	4%	2%	0%	?	50µM*
COCCN1CCNc2nc(COc3ccc(C(C)C)cc3)n(Cc3ccccc3)c2C1=O	.	.	.	22%	.	.
COCCSc1ccccc1C(=O)Nc1ccncc1	-1%	11%	-3%	-28%	?	2%
COC(=O)c1cc(COC(=O)c2ccc(OC)c(S(=O)(=O)N3CCCC3)c2)oc1C	-26%	-8%	-6%	0%	16%[2.33 µM]	-9%
COC(=O)c1ccc(CN2C(=O)[C@]3(OCCC=C[C@H]3C)c3ccccc32)cc1	.	.	.	10%	.	.
O=C(NCCc1ccccc1)C(=O)NCC1OCCN1S(=O)(=O)c1ccc2c(c1)OCCO2 (stereo unspecified)	-12%	42%	-8%	44%	.	-8%
Cn1c(=O)cc2c3c(c(N4CCCCC4)ccc31)C(=O)c1ccccc1-2	35µM*	?	-28%	49%	14µM*	10µM*
CCN(CC)CCCN1C(=O)C(O)=C(C(=O)c2ccc(C)o2)C1c1cccs1 (stereo unspecified)	.	.	.	.	-39%[12.7 µM]	-1%
COc1ccc(Nc2ccc3cc(S(=O)(=O)N4CCCC4)ccc3n2)cc1OC	?	22%	.	?	14µM*	?
COc1ccc(C2C=C(C)Nc3nc(SC)nn32)cc1 (stereo unspecified)	-18%	38%	-7%	?	56µM*	0%

Screening results from PubChem BioAssay.
